# The list is not random: actives were taken first. Their share in the collection is about 8.3%.
# FBPA Giardia inh: inhibitors of Giardia lamblia fructose-1,6-bisphosphate aldolase; Potency, µM (titrated, usually from 59.6 µM), without a hit: top-dose activity, negative = inhibition, actives largely listed as inhibitors; A8B2U2; 290,000 tested, 0.71% active; AID 2451; purified Giardia FBPA; note: potency is the fitted concentration of half-maximal effect; nearly all actives have a fitted effect of over 55% in size
# Target sequence (A8B2U2 whole entry, looked up): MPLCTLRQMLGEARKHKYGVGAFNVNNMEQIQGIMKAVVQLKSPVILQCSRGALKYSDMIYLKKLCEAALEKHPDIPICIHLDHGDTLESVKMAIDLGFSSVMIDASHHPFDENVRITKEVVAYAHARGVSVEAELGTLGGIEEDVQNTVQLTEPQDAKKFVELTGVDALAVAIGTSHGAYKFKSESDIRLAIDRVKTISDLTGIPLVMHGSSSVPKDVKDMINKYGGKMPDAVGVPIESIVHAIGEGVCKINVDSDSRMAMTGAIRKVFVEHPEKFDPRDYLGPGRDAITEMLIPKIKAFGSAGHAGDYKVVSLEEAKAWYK
#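 40 nM FBPA preincubated 10 min at RT with compound (up to 57.5 uM final), then substrate plus GAPDH/TPI/NAD/arsenate coupling and diaphorase/resazurin added. Fluorescence read after 20 min at RT, 525/598 nm.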
# Marburg entry inh: Marburg virus entry inhibition. Marburg virus pseudotyped entry inhibition, cell reporter. Potency, µM (series often up to 37.8 µM), inactives show at the top dose activity change, negative = inhibition, most hits filed as inhibitors. 300,000 tested, 1.8% active. AID 540276; calls by dose curve; tested in HEK293 cells; note: potency is the fitted concentration of half-maximal effect
# HCMV antiviral: blocks human cytomegalovirus replication; HFF cells, HCMV-luciferase reporter, 72 h; stronger effect = lower value; activity change, negative = inhibition, % at 57.5 µM; 410,000 tested, 4.5% active; AID 1259415; in the data active = activity change below about -60%; inconclusive = no clear call, values can overlap the other calls; inactive = above about -39%
#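 Two-dose cell screen: HFF monolayers treated with compounds and infected with luciferase-expressing HCMV at 1 PFU/cell, 72 h at 37C, then lysed for luciferase measurement.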
# LASV entry inh: Lassa virus entry inhibition. Potency, µM (doses to about 37.9 µM), without a hit: at the highest dose activity change, negative = inhibition, hits mostly inhibitors. 300,000 tested, 1.2% active. AID 540256. Lassa virus pseudotype entry inhibition, cell reporter; calls by dose curve; tested in HEK293 cells; note: potency is the fitted concentration of half-maximal effect; nearly all actives have a fitted effect of over 50% in size
# FMDV antiviral: antivirals against foot and mouth disease virus. Potency, µM (series often up to 57.9 µM), without a hit: top-dose activity change, negative = inhibition, most hits filed as inhibitors. 410,000 tested, 1.2% active. FMDV antiviral cell-based qHTS; calls by dose curve; tested in HEK293T cells; note: read-out not given here; potency is the fitted concentration of half-maximal effect; nearly all actives have a fitted effect of over 45% in size
# HCV inh: HCV inhibition. Huh7.5.1 HCVcc-Cre infection, luciferase reporter, 44 h. Potency, µM (top dose mostly 41.8 µM), without a hit: at the highest dose activity change, negative = inhibition, actives largely listed as inhibitors. 340,000 tested, 3.4% active. AID 651820; note: potency is the fitted concentration of half-maximal effect
#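 After 44 h co-culture of compound, cells and HCVcc-Cre (~0.5 moi), substrate is added for 15 min at room temperature and luciferase measured over 15 sec. Cells were seeded at 1,000/well and pre-cultured 4 h.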
# Starred values were filed as active, the others as inactive; ? = inconclusive; · = not tested or not shown; ! = repeats disagree; [ ] = another dose, or the depositor's remark. Unless noted, calls come from the whole dose curve; as a rule, active = well fitted curve in the direction sought with a large enough effect; inconclusive = small, poorly fitted or top-dose-only effect, or another doubt; inactive = no such curve, though single readings can be large; an effect the other way counts as inactive or inconclusive. % is set by controls: 0 for no effect and ±100 for the full control effect.
SMILES,FBPA Giardia inh,Marburg entry inh,HCMV antiviral,LASV entry inh,FMDV antiviral,HCV inh
COc1cc2sc3ccc(-c4ccc(CN5CCOCC5)cc4)cc3c(=O)c2cc1OC,·,·,?,·,31.6µM*,-20.1%
Cc1ccc(C(c2nnnn2CC2CCCO2)N2CCN(c3cccc(C)c3C)CC2)cc1 (centres undefined),1.2%,?,31.8,?,-28.5%,11.2µM*!
O=C(c1ccccc1)c1sc(N2CCCCCC2)nc1-c1ccccc1,2.0%,-23.2%,-14.8,-15.3%,?,?
O=C(O)c1cccc2c1C(=O)N(CC1CCCO1)C2 (centres undefined),3.9%,11.6%[46.1 µM],-20.4,-8.5%,-9.1%,8.9%
CC1C(=O)N(Cc2ccccc2F)c2ccccc2N1C(=O)c1c(F)cccc1F (centres undefined),-4.8%,·,?,·,35.5µM*,?
CC(C)Cn1c(N)c(C(=O)COC(=O)/C=C/c2cccs2)c(=O)n(C)c1=O,0.1%,?,-73.1*,?,17.8µM*,3.98µM*
CCC(CC)C(=O)Nc1ccc(OCc2cc(=O)n3c4c(sc3n2)CCCC4)cc1,·,-1.6%[46.1 µM],-16.9,7.8%[46.1 µM],-16.9%,·
Cc1ccc(-n2c(C)nc3c(cnn3-c3ccc(C)c(C)c3)c2=O)cc1C,-5.6%,·,-66.5*,·,-11.9%,-3.2%
Cc1ccc(/C=C/c2nnc(-c3cccs3)o2)cc1,0.3%,11.6µM*,15.8,10.3µM*,·,5.8%
CCOC(=O)[C@]12Cc3c(cc(OC)c(OC)c3OC)[C@H]1N(C1CCCCC1)C(=O)c1cc(OC)ccc12,·,·,-99.3*,·,12.6µM*,·
O=C(Nc1cccc(S(=O)(=O)N2CCOCC2)c1)c1cccc(S(=O)(=O)N2CCCCC2)c1,·,?,-34.4,-12.7%,-16.6%,-16.7%
CN1CCC[C@@H]1CCNC(=O)c1c(-c2ccc3c(c2)OCO3)noc1-c1ccsc1,·,·,-75.3*,·,12.6%,1.4%
Cc1c(C(=O)NCc2ccccn2)oc2ccc(Br)cc12,·,21.3%,31.0,20.3%,36.3%,-18.4%
Clc1ccc(C(Cn2ccnc2)OCc2csc3c(Cl)cccc23)c(Cl)c1 (centres undefined),·,·,9.7,·,-2.3%,12.6µM*
CC(=O)c1ccc(NC(=O)c2ccc(C)c(S(=O)(=O)N3CCOCC3)c2)cc1,-0.8%,?,-10.6,0.2%,?,-18.3%
Cc1cccc(N2C(S)=C(C#N)C(=O)NC23CCCCC3)c1,?,-4.4%,?,-1.8%,10.2%,1.5%
Cc1ccccc1C1(CC(=O)N2CC3CC4CC(C3)CC2C4)CC(=O)N(Cc2cccnc2)C1=O (centres undefined),·,·,·,·,6.9%,·
N#Cc1ccccc1OCCN1C(=O)c2ccccc2C1=O,3.1%,?,-8.0,19.6%,-0.7%,?
CCN1CCN(c2ccc(NC(=O)c3ccc(Cl)c(S(=O)(=O)N4CCCC4)c3)cc2)CC1,·,?,-22.4,?,?,17.8µM*
COc1cccc([C@@H]2Oc3ccc(Br)cc3C(=O)[C@H]2OC(=O)NS(=O)(=O)c2ccc(F)cc2)c1,3.6%,·,·,·,·,·
COCCn1nnnc1C(c1cccs1)N1CCN(c2nc3ccccc3s2)CC1 (centres undefined),0.0%,?,-30.6,-28.7%,?,?
c1ccc(C(O[C@H]2CCCN(CCc3ccc4c(c3)OCO4)C2)c2ccccc2)cc1,·,·,·,·,-23.9%,·
C[C@@H](C(=O)O)c1ccc(C[C@@H]2CCCC2=O)cc1,·,21.5%,·,·,·,·
FC(F)(F)c1cccc(N2CCN(Cc3nnc(-c4ccc5c(c4)OCO5)o3)CC2)c1,·,-8.0%[46.1 µM],1.3,-3.1%[46.1 µM],-20.2%,·
Cc1ccc(C(c2sc3nc(-c4ccco4)nn3c2O)N2CCN(Cc3ccccc3)CC2)cc1 (centres undefined),·,·,26.8,-9.4%[46.1 µM],-1.7%,·
CCCCCCn1c(=O)c(C(=O)Nc2ncccc2O)c(O)c2ccccc21,-21.2%,·,-73.0*,·,-18.2%,-17.3%
Cc1ccc(NC(=O)Nc2ccnc(-c3cccnc3)n2)cc1,-1.5%,?,-87.5*,?,-20.0%,11.2µM*

# Source: PubChem
